# The full ranking holds about 33,000 sequences; the median of “E-score (-0.5 to 0.5)” is about -0.035, and the highest 2% start at about 0.35. What follows is part of a selection rich in the highest values, with near analogues and random picks from the rest.
# Biological target: T1, Pdr3 (UniProt P33200)
# T1 sequence: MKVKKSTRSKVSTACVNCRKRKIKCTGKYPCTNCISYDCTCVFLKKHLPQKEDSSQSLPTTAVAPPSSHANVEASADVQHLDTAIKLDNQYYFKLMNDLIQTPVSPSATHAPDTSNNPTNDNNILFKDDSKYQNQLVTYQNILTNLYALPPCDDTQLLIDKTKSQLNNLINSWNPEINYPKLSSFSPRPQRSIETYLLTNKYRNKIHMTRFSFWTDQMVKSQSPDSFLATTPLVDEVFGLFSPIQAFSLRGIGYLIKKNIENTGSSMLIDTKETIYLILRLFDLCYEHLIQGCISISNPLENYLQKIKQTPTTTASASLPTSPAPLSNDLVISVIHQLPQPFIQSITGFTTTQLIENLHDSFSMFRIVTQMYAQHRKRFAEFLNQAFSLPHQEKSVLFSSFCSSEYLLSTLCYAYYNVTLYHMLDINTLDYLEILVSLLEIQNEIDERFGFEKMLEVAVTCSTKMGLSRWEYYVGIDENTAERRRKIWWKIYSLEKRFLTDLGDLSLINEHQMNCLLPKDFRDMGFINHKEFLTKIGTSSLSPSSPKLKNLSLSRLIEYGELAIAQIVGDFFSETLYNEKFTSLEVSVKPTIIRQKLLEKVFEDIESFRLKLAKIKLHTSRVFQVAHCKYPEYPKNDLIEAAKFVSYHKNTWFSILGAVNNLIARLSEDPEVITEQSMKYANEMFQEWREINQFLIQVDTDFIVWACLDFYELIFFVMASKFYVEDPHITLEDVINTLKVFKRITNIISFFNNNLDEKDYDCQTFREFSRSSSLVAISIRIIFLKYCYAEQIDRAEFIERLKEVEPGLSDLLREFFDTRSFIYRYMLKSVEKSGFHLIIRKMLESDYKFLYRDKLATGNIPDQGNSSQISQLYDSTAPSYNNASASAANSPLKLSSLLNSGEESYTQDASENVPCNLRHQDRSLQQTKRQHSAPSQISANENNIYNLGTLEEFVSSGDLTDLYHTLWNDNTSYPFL
# Assay: PBM E-score (8-mer binding enrichment) (E-score (-0.5 to 0.5)); higher = stronger / more preferred TF binding
# Conditions: protein concentration: 200 nM; construct: GST-full length
# Method: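 Universal 'all 10-mer' protein binding microarrays (Agilent AMADID 015681) probed with GST-tagged S. cerevisiae TFs (full-length or DBD) made by in vitro transcription/translation (PURExpress), about 100-200 nM. Bound TF was detected with fluorescent anti-GST. Each ungapped 8-mer (which stands for itself and its reverse complement) is scored by the PBM enrichment score (E-score), a modified Wilcoxon-Mann-Whitney statistic from -0.5 to +0.5, computed with the Universal PBM Analysis Suite. Scale: above 0.35 generally sequence-specific binding.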
row,Sequence,PBM E-score
1,ATCGTTAA,0.00324
2,ATGCCGGA,0.405
3,CTTGTCCC,0.19
4,ACTTCCTG,-0.121
5,GCACGGCA,0.103
6,CGTACCAC,-0.102
7,AACGACCG,-0.146
8,GCGGAAAC,0.415
9,CGATCCGA,0.326
10,CCACCTTA,-0.0834
11,AATTCCCA,-0.171
12,ACTTCCCA,-0.0401
13,CATCCGCC,0.345
14,CTGCGGCA,0.0359
15,AAGGCCAG,-0.0965
16,GCCGGGGA,0.2
17,AGCGGGAA,0.232
18,CTGGAAGA,-0.108
19,AGGAACGC,-0.00648
20,CGCGCTAA,0.205
21,CGACCACA,-0.0427
22,CGCGAGGA,0.135
23,GCCCGGCA,0.225
24,CCTGTAGC,-0.282

row,Sequence,PBM E-score
1,CGGGCCCA,0.0442
2,AGCAAGTA,-0.149
3,CGGAATTA,0.43
4,CGCGGAGC,0.445
5,CGGTGCCA,-0.115
6,CTATCCTA,-0.0548
7,TACGGACA,0.225
8,AGCGTGGG,-0.253
9,ATGGTTCA,0.0467
10,ATGGAAGA,-0.243
11,GTAAAAAC,-0.132
12,ACTCCGCC,0.343
13,AACCGCGA,0.277
14,ACCCGGTA,0.215
15,ATGCCCTC,-0.0557
16,GAGTGATC,0.0656
17,GGAACTCC,0.366
18,AGGAACAC,0.168
19,CCCTGAAA,-0.0909
20,AACACGGC,0.154
21,CAGCCGGA,0.398
22,GAACCGGA,0.416
23,GTCTACCA,-0.252
24,CCGGAGAA,0.385

row,Sequence,PBM E-score
1,AGAAAATA,0.0181
2,ATATCTGC,-0.044
3,CCCGCGCC,0.265
4,GTATCTGA,-0.146
5,AAAACTTC,-0.029
6,ACCGTCAA,-0.00477
7,ACTTCCCC,-0.132
8,CATCCCGC,0.315
9,CCGGCCCA,-0.0155
10,AATTTCCG,0.442
11,CCTAGAAG,-0.146
12,CGGAATGC,0.434
13,GGGGATTA,0.162
14,ATCTGGTC,-0.051
15,AGCCATCA,-0.0552
16,GCAGAATA,-0.0373
17,ACGGATCC,0.445
18,CCCTAATA,-0.113
19,CCCGGACG,0.223
20,CCGCGGCG,0.477
21,CCCGGACC,0.334
22,CTCGGAAG,0.39
23,ATCCGGAC,0.355
24,AGCATACC,-0.0406

row,Sequence,PBM E-score
1,CCTATGGA,-0.127
2,AGGCATTG,-0.0729
3,ACATCCGG,0.378
4,CTCACCAG,-0.147
5,CTCCGGTA,0.321
6,ACGGAACT,0.48
7,AATTCCTC,0.0037
8,GGAACGGA,0.431
9,ACCGGGCC,0.25
10,TACGACTA,-0.179
11,CATTCCTC,0.0812
12,CGCCGGTA,0.13
13,CTGGGATA,0.0272
14,CTTTCTGC,-0.0975
15,CATCCCCA,-0.0591
16,CGCCTTGC,-0.0202
17,CCGGGGGA,0.311
18,ATAGTTAA,-0.038
19,AAGCGCGT,-0.113
20,CTCGGACA,0.285
21,GCGCCGCA,0.151
22,GCTCCGTA,0.32

# From the supplement of paper PMC3334620
